Experimental data: PubChem BioAssay (NCI)
The panel holds about 83,000 compounds, 20% with a hit somewhere; the sample as a whole holds those more often.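 A percent growth of 40 corresponds to 60% growth inhibition; 0 means no net growth; -100 means all cells died. Active threshold: below 10.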 The source made the active and inactive calls.

What was measured:
Assay in all cases: NCI-60 one-dose screen, 48 h (100 = growth as untreated, 0 = no growth, -100 = all killed)
Details in all cases: 10 µM unless noted
[1] = test system: EKVX NSCLC
[2] = test system: SN12C renal
[3] = test system: UO-31 renal
[4] = test system: ACHN renal
[5] = test system: CAKI-1 renal
[6] = test system: A498 renal
[7] = test system: CCRF-CEM leukemia
[8] = test system: MOLT-4 leukemia
[9] = test system: SR leukemia

Measured: growth

CNC(=O)c1cc(-c2ccc(NC(=O)Nc3ccc(N4CCN(C)CC4)c(C(F)(F)F)c3)cc2)nc2cccnc12
active: [1] -74% | [2] -73.4% | [3] -81% | [4] -94.6% | [5] -80.4% | [7] -15.1% | [8] -30.5% | [9] -45.4%
inactive: [6] 40.9%

Clc1ccc(Cc2nnc3sc(-c4cccnc4)nn23)cc1
inactive: [1] 85.2% | [2] 100% | [3] 71.7% | [4] 96.8% | [5] 84% | [6] 83.9% | [8] 97.2% | [9] 91.1%

CCC/C=C/C=C/C(=O)N[C@@H](Cc1cc(F)cc(F)c1)C(=O)N[C@@H]1C(=O)N2CCC[C@H]2C(=O)N2CCCC[C@H]2C(=O)N[C@@H](C)C(=O)N2C[C@H](C)C[C@H]2C(=O)O[C@H]1C
inactive: [1] 32.1% | [2] 20.3% | [3] 29.7% | [4] 23.1% | [5] 11.5% | [7] 28.9% | [8] 34.7% | [9] 27.1%
active: [6] 3.26%

O=C1Nc2ccc(Cl)cc2/C1=C/c1ccc(OCC(=O)c2ccc(Br)cc2)cc1
inactive: [1] 81.6% | [2] 93.5% | [3] 73.4% | [4] 88.4% | [5] 76.1% | [6] 107% | [8] 95.6% | [9] 103%

COc1ccc(NC(=O)c2sc3nc(-c4cnccn4)cc(-c4cccs4)c3c2N)cc1
inactive: [1] 87.6% | [2] 80.8% | [3] 52.3% | [4] 43.8% | [5] 36.4% | [6] 49.5% | [8] 83.5% | [9] 71.6%

Cn1ccnc1C(=O)/C=C/c1ccc(NC(=O)Nc2ccccc2)cc1
inactive: [1] 16.5% | [2] 45.6% | [3] 40.7% | [4] 26.8% | [5] 31.9%
active: [7] 7.34% | [8] 4.35% | [9] -3.08%

OC1CCN(CCCOc2c3ccc(Cl)cc3nc3c2oc2ccccc23)CC1
active: [1] -43.4% | [2] 6.58% | [3] -52.1% | [4] -50.1% | [5] -3.51% | [6] -91.3% | [8] -21.5% | [9] -38.5%

Cn1c(SCC(=O)Nc2ccc(-c3nc4ccc([N+](=O)[O-])cc4[nH]3)cc2)nc2ccccc2c1=O
inactive: [1] 84.5% | [2] 91.1% | [3] 84.7% | [4] 65.6% | [5] 45.9% | [7] 86.8% | [8] 77.5% | [9] 82.4%

C#C[C@]1(O)CC[C@H]2[C@@H]3CC=C4c5sc(-c6ccc(F)cn6)nc5CC[C@]4(C)[C@H]3CC[C@@]21C
inactive: [1] 25.4% | [2] 58.7% | [3] 52.7% | [4] 47.2% | [5] 20.6%
active: [6] -24.7% | [8] -7.92% | [9] -2.25%

C#Cc1nc(C2=C(C)C(O)/C(=N/O)C2)cs1 (stereo not given)
active: [3] -91.1% | [7] -27.7% | [9] -32.8%
inactive: [1] 91.3% | [2] 99.9% | [4] 21.5% | [5] 76.5% | [8] 86.5%

CCOC(=O)c1c(Nc2ccccc2)nn2c(N)c(C#N)c(-c3ccccc3)nc12
inactive: [1] 82.3% | [2] 93.9% | [3] 81.1% | [4] 83.4% | [5] 72% | [7] 68.3% | [8] 46.8% | [9] 58.9%

CCOC(=O)c1c(Nc2ccccc2)nn2c(N)c(C#N)c(-c3ccc(OC)cc3)nc12
inactive: [1] 69.2% | [2] 86.6% | [3] 76.7% | [4] 38.5% | [5] 52.8% | [6] 75.5% | [8] 94.7%

C=C1CC[C@H]2[C@@](C)(CCC3OC(c4ccc(OCc5cn(C6CC(OC(C)=O)C(OC(C)=O)C(COC(C)=O)O6)nn5)cc4)OC[C@]32C)[C@@H]1/C=C/C1=CCOC1=O (stereo not given in full)
inactive: [1] 52.3% | [2] 67.5% | [3] 57.7% | [4] 72.7% | [5] 77% | [7] 65.7% | [8] 62.1% | [9] 51%

CN(C)CCCOc1c2ccc(Cl)cc2nc2c1oc1ccccc12
inactive: [2] 18%
active: [1] -41.6% | [3] -51.9% | [4] -6.02% | [5] 1.08% | [6] -91.8% | [7] 0.191% | [8] -17% | [9] -34.2%

C#Cc1nc(C2=C(C)C(OC(C)=O)/C(=N/OC(C)=O)C2)cs1 (stereo not given)
inactive: [2] 86.6%
active: [1] 9.96% | [3] -88.9% | [4] -66% | [5] -50.2% | [7] -39% | [8] -35.2% | [9] -25.6%

COc1cc(/C=C/C(=O)c2cc(OC)c(OC)c(OC)c2)ccc1Oc1nc(NCCO)nc(N2CCOCC2)n1
inactive: [1] 11.2% | [3] 20.9% | [5] 15.6%
active: [2] 9.45% | [4] -52.5% | [7] 0.121% | [8] 6.72% | [9] -0.481%

COc1ccc(/C=C2\SC(=Nc3cc(C)on3)NC2=O)cc1
inactive: [1] 89.7% | [2] 100% | [3] 85.5% | [4] 106% | [5] 96.6% | [7] 101% | [8] 100% | [9] 98.9%

[Cl][Ru].c1ccc(-c2cc(-c3ccccn3)nc(-c3ccccn3)c2)cc1.c1ccc(-c2ccnc3c2ccc2c(-c4ccccc4)ccnc23)cc1
active: [2] -22.5% | [4] 6% | [5] -6.38% | [6] -20.2% | [8] -16.8% | [9] -40.3%
inactive: [1] 25.9% | [3] 63.9%

CN(C)S(=O)(=O)c1oc(-c2ccccc2)nc1C#N
active: [3] -51% | [4] -83.9% | [7] 1.79% | [8] -13.1% | [9] -19.7%
inactive: [1] 78.3% | [2] 72.4% | [5] 53.7% | [6] 65.6%

N/C(=N\c1nc2c(Br)cccc2s1)C(Br)Br
inactive: [1] 16.4% | [2] 18%
active: [3] 4.29% | [4] -40.4% | [5] -19.6% | [6] 0.53% | [8] -2.89% | [9] -24%

CC(O)C(NC(=O)C1CCCN1C(=O)CNC(=O)C1CC(=O)NCC(=O)NC(Cc2c[nH]c3ccccc23)C(=O)NC(Cc2ccc(O)cc2)C(=O)NCC(=O)NC(CO)C(=O)NC(CCC(N)=O)C(=O)NC(Cc2c[nH]c3ccccc23)C(=O)N1)C(=O)NCC(=O)NC(CCC(N)=O)C(=O)NC(CCCNC(=N)N)C(=O)NC(CC(=O)O)C(=O)O (stereo not given)
inactive: [1] 100% | [2] 101% | [3] 83.3% | [4] 96.2% | [5] 91.5% | [7] 94.7% | [8] 104% | [9] 94.5%

COc1cc2nc(-c3ccc(C)cc3)cc(OCCCNCC3CCCO3)c2cc1OC (stereo not given)
inactive: [1] 73.4% | [2] 57.3% | [3] 72% | [4] 65.7% | [5] 24.6% | [6] 46.9% | [8] 71.9% | [9] 41.1%

N#Cc1c(-c2ccc(F)cc2)nc2c(C#N)c(Nc3ccccc3)nn2c1N
inactive: [1] 92.8% | [2] 97.7% | [3] 90.7% | [4] 105% | [5] 90.7% | [6] 66.3% | [8] 102% | [9] 93.3%

Cn1ccnc1C(=O)/C=C/c1ccc(NC(=O)Nc2ccc(F)cc2)cc1
inactive: [1] 39.3% | [2] 53.8% | [3] 56.6% | [4] 49.5% | [5] 55.1% | [7] 12.6% | [8] 11.6%
active: [9] 3.97%
